Test results taken from PubChem BioAssay (EPA / NIEHS).
Several values for one entry are separate records, joined by “and”; a condition that tells them apart may be missing. Equal entries are not always repeated. A structure can be active in one record and inactive in another. Activity calls are given as the source filed them. Rule for the calls: active = hit-call score of the fitted dose curve at least 0.9, where 1 is the maximum; inactive = score below 0.9.

What follows are molecules tested on Protein phosphatase 2A (PPP2R4), PTPA (gene 5524) (assay: LTEA_HepaRG_PPP2R4: Life Technologies and Expression Analysis (LTEA) Assay for Protein phosphatase 2A (PPP2R4) using HepaRG (AID 2283522)). Conditions: mRNA level, 48 h; actives raise or lower the signal.
Outline: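 Expression was quantified by Fluidigm qRT-PCR normalised to three housekeeping genes after 48 h treatment. Human HepaRG cells received an 8-point series from 100 µM downward by half-logs, in duplicate with 0.5% DMSO vehicle and 1 mM phenobarbital as induction control.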

Compound	outcome	AC50
CCOC(=O)C(Cl)Cc1cc(-n2nc(C)n(C(F)F)c2=O)c(F)cc1Cl (configuration not stated)	inactive	–
CCc1nn(C)c(C(=O)NCc2ccc(C(C)(C)C)cc2)c1Cl	inactive	–
COC(=O)N(OC)c1ccccc1COc1ccn(-c2ccc(Cl)cc2)n1	inactive	–
N#CC(CCc1ccc(Cl)cc1)(Cn1cncn1)c1ccccc1 (configuration not stated)	inactive	–
CNC(=O)ON=CC(C)(C)SC	inactive	–
CCNc1nc(Cl)nc(NC(C)C)n1	inactive	–
CCON=C(CC)C1=C(O)CC(c2c(C)cc(C)cc2C)CC1=O (configuration not stated)	inactive	–
CCCC1COC(Cn2cncn2)(c2ccc(Cl)cc2Cl)O1 (configuration not stated)	inactive	–
CCCCOC(=O)c1ccccc1C(=O)OCCCC	inactive	–
COC(=O)c1ccccc1C(=O)OC	inactive	–
C=CCC1=C(C)C(OC(=O)C2C(C=C(C)C)C2(C)C)CC1=O (configuration not stated)	inactive	–
COP(N)(=O)SC (configuration not stated)	inactive	–
O=C(O)COc1nc(Cl)c(Cl)cc1Cl	inactive	–
COc1ccc(C(c2ccc(OC)cc2)C(Cl)(Cl)Cl)cc1	inactive	–
COC(=O)C=C(C)OP(=O)(OC)OC	inactive	–
CCOc1cc(Oc2ccc(C(F)(F)F)cc2Cl)ccc1[N+](=O)[O-]	inactive	–
CCOC(=O)CC(SP(=S)(OC)OC)C(=O)OCC (configuration not stated)	inactive	–
CNC(=S)S	inactive	–
CCCN(CCC)c1c([N+](=O)[O-])cc(S(N)(=O)=O)cc1[N+](=O)[O-]	inactive	72 µM (active)
CC(C)C1(C)N=C(c2nc3ccccc3cc2C(=O)O)NC1=O (configuration not stated)	inactive	–
CC(Oc1ccc(Cl)cc1Cl)C(=O)O (configuration not stated)	inactive	–
O=C(Nc1ccccc1)Nc1ccnc(Cl)c1	–	77.7 µM (active)
Cc1ccc(-c2c(Cl)nc(C#N)n2S(=O)(=O)N(C)C)cc1	–	32.2 µM (active)
C#CCOS(=O)OC1CCCCC1Oc1ccc(C(C)(C)C)cc1 (configuration not stated)	–	29.8 µM (active)
CCCCC(CC)COC(=O)c1ccccc1C(=O)OCC(CC)CCCC (configuration not stated)	inactive	–

What follows are molecules tested on Phosphatase and tensin (PTEN), PTEN (gene 5728) (assay: LTEA_HepaRG_PTEN: Life Technologies and Expression Analysis (LTEA) Assay for Phosphatase and tensin (PTEN) using HepaRG (AID 2283523)). Conditions: mRNA level, 48 h; actives raise or lower the signal.
Outline: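 Expression of PTEN is quantified in the human liver line HepaRG following two days of dosing (top concentration 100 uM, half-log dilutions, 0.5% DMSO). Values derive from bidirectional curve fitting relative to DMSO controls.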

Compound	outcome	AC50
CCOC(=O)C(Cl)Cc1cc(-n2nc(C)n(C(F)F)c2=O)c(F)cc1Cl (configuration not stated)	inactive	–
CCc1nn(C)c(C(=O)NCc2ccc(C(C)(C)C)cc2)c1Cl	–	50 µM (active)
COC(=O)N(OC)c1ccccc1COc1ccn(-c2ccc(Cl)cc2)n1	–	78.5 µM (active)
N#CC(CCc1ccc(Cl)cc1)(Cn1cncn1)c1ccccc1 (configuration not stated)	inactive	–
CNC(=O)ON=CC(C)(C)SC	inactive	–
CCNc1nc(Cl)nc(NC(C)C)n1	inactive	–
CCON=C(CC)C1=C(O)CC(c2c(C)cc(C)cc2C)CC1=O (configuration not stated)	inactive	–
CCCC1COC(Cn2cncn2)(c2ccc(Cl)cc2Cl)O1 (configuration not stated)	inactive	–
CCCCOC(=O)c1ccccc1C(=O)OCCCC	inactive	–
COC(=O)c1ccccc1C(=O)OC	inactive	–
C=CCC1=C(C)C(OC(=O)C2C(C=C(C)C)C2(C)C)CC1=O (configuration not stated)	inactive	–
COP(N)(=O)SC (configuration not stated)	inactive	–
O=C(O)COc1nc(Cl)c(Cl)cc1Cl	inactive	–
COc1ccc(C(c2ccc(OC)cc2)C(Cl)(Cl)Cl)cc1	inactive	–
COC(=O)C=C(C)OP(=O)(OC)OC	inactive	–
CCOc1cc(Oc2ccc(C(F)(F)F)cc2Cl)ccc1[N+](=O)[O-]	inactive	–
CCOC(=O)CC(SP(=S)(OC)OC)C(=O)OCC (configuration not stated)	inactive	–
CNC(=S)S	inactive	–
CCCN(CCC)c1c([N+](=O)[O-])cc(S(N)(=O)=O)cc1[N+](=O)[O-]	–	93.1 µM (active) and 75.5 µM (active) and 76.5 µM (active)
CC(C)C1(C)N=C(c2nc3ccccc3cc2C(=O)O)NC1=O (configuration not stated)	inactive	–
CC(Oc1ccc(Cl)cc1Cl)C(=O)O (configuration not stated)	inactive	–
O=C(Nc1ccccc1)Nc1ccnc(Cl)c1	–	75.2 µM (active)
Cc1ccc(-c2c(Cl)nc(C#N)n2S(=O)(=O)N(C)C)cc1	–	16.8 µM (active)
C#CCOS(=O)OC1CCCCC1Oc1ccc(C(C)(C)C)cc1 (configuration not stated)	–	30.7 µM (active)
CCCCC(CC)COC(=O)c1ccccc1C(=O)OCC(CC)CCCC (configuration not stated)	inactive	–

These molecules were tested on solute carrier (SLC22A1), SLC22A1 (gene 6580) (assay: LTEA_HepaRG_SLC22A1: Life Technologies and Expression Analysis (LTEA) Assay for solute carrier (SLC22A1) using HepaRG (AID 2283524;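 for AC50: differentiated human HepaRG liver cells in serum-free induction medium; TaqMan qRT-PCR normalized to ACTB GAPDH and POLR2A housekeeping genes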)). Conditions: mRNA level, 48 h; actives raise or lower the signal.
Outline: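 Transcript induction or suppression of SLC22A1 in human HepaRG cultures is scored after 48 h chemical treatment, with DMSO (0.5%) as baseline for bidirectional fitting. Concentrations span eight half-log points topping at 100 uM.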

Compound	outcome	AC50
CCOC(=O)C(Cl)Cc1cc(-n2nc(C)n(C(F)F)c2=O)c(F)cc1Cl (configuration not stated)	inactive	–
CCc1nn(C)c(C(=O)NCc2ccc(C(C)(C)C)cc2)c1Cl	–	4.52 µM (active)
COC(=O)N(OC)c1ccccc1COc1ccn(-c2ccc(Cl)cc2)n1	–	58.7 µM (active)
N#CC(CCc1ccc(Cl)cc1)(Cn1cncn1)c1ccccc1 (configuration not stated)	–	71.5 µM (active)
CNC(=O)ON=CC(C)(C)SC	inactive	–
CCNc1nc(Cl)nc(NC(C)C)n1	inactive	–
CCON=C(CC)C1=C(O)CC(c2c(C)cc(C)cc2C)CC1=O (configuration not stated)	inactive	–
CCCC1COC(Cn2cncn2)(c2ccc(Cl)cc2Cl)O1 (configuration not stated)	–	40.5 µM (active)
CCCCOC(=O)c1ccccc1C(=O)OCCCC	inactive	–
COC(=O)c1ccccc1C(=O)OC	inactive	–
C=CCC1=C(C)C(OC(=O)C2C(C=C(C)C)C2(C)C)CC1=O (configuration not stated)	–	86.3 µM (active) and 83.2 µM (active) and 50 µM (active)
COP(N)(=O)SC (configuration not stated)	inactive	–
O=C(O)COc1nc(Cl)c(Cl)cc1Cl	inactive	–
COc1ccc(C(c2ccc(OC)cc2)C(Cl)(Cl)Cl)cc1	–	84.8 µM (active)
COC(=O)C=C(C)OP(=O)(OC)OC	inactive	–
CCOc1cc(Oc2ccc(C(F)(F)F)cc2Cl)ccc1[N+](=O)[O-]	–	38.6 µM (active)
CCOC(=O)CC(SP(=S)(OC)OC)C(=O)OCC (configuration not stated)	inactive	–
CNC(=S)S	inactive	–
CCCN(CCC)c1c([N+](=O)[O-])cc(S(N)(=O)=O)cc1[N+](=O)[O-]	inactive	57 µM (active)
CC(C)C1(C)N=C(c2nc3ccccc3cc2C(=O)O)NC1=O (configuration not stated)	inactive	–
CC(Oc1ccc(Cl)cc1Cl)C(=O)O (configuration not stated)	inactive	–
O=C(Nc1ccccc1)Nc1ccnc(Cl)c1	–	68 µM (active)
Cc1ccc(-c2c(Cl)nc(C#N)n2S(=O)(=O)N(C)C)cc1	–	50 µM (active)
C#CCOS(=O)OC1CCCCC1Oc1ccc(C(C)(C)C)cc1 (configuration not stated)	–	20.7 µM (active)
CCCCC(CC)COC(=O)c1ccccc1C(=O)OCC(CC)CCCC (configuration not stated)	inactive	–
